In PubChem BioAssay (NCATS):
Where “and” joins values, the source holds several entries; their conditions need not be identical. Equal entries are not always repeated. Records with an inconclusive call do not appear. Some structures have more than one record in an assay (separate samples or runs), and their calls can disagree. Unmarked numbers belong to inactive results. Calls of active or inactive are those of the source. Calls come from the whole dose curve; as a rule, active = well fitted inhibition curve with a large enough effect; inconclusive = small, poorly fitted or top-dose-only effect; inactive = flat fitted curve, though single readings scatter. Peptide text beside a SMILES is read from it.

tested on: HEK293; experiment: Cytotoxic Profiling of Annotated Libraries Using Quantitative High-Throughput Screening (AID 1296008); conditions: Five cell lines viability, CellTiter-Glo ATP luminescence, 48-72 h; max response: active compounds read low; note: nearly all actives have a fitted effect of over 60% in size
Procedure, shortened: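 Compounds were pin-transferred onto cells and incubated 48 or 72 hr at 37 degree Celsius, 95% humidity. CellTiter-Glo was added, plates sat 10 min at room temperature, then ATP-coupled luminescence was imaged as the viability read-out.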
% is set by controls: 0 for no effect and ±100 for the full control effect; potency is the fitted concentration of half-maximal effect.

SMILES | max response | Potency | outcome
Cc1nc(-c2ccc(OCC(C)C)c(C#N)c2)sc1C(=O)O | -1.16% and -8.21% |  | 
Cc1c(C(=O)NN2CCCCC2)nn(-c2ccc(Cl)cc2Cl)c1-c1ccc(Cl)cc1 |  | 26.4 µM (active) | 
Cn1c(NCCN(CCO)CCCc2ccc([N+](=O)[O-])cc2)cc(=O)n(C)c1=O |  |  | inactive
CCN(CCO)CCCC(C)Nc1ccnc2cc(Cl)ccc12 (stereo not drawn) | 2.34% |  | inactive
CN(C)C(=O)COC(=O)Cc1ccc(OC(=O)c2ccc(N=C(N)N)cc2)cc1 | 2.71% |  | inactive
CC(=O)Nc1ccc(O)cc1 | 1.48% |  | inactive
COC1=C(OC)C(=O)C(CCCCCCCCCCO)=C(C)C1=O |  | 23.7 µM (active) | 
COC(=O)[C@H](Cc1ccccc1)NC(=O)[C@@H](N)CC(=O)O (H-Asp-Phe-OMe) | -5.62% and -7.54% |  | 
CC1(C)CCC(C)(C)c2cc(NC(=O)c3ccc(C(=O)O)cc3)ccc21 | 2.4% |  | inactive
COC(=O)C1=C(C)NC(C)=C(C(=O)OCCCN2CCC(c3ccccc3)(c3ccccc3)CC2)C1c1cccc([N+](=O)[O-])c1 (stereo not drawn) | -0.0015% | 8.41 µM (active) | 
O=C(NCC1CCCCN1)c1cc(OCC(F)(F)F)ccc1OCC(F)(F)F (stereo not drawn) | -82.7% |  | 
CCCS(=O)c1ccc2nc(NC(=O)OC)[nH]c2c1 (stereo not drawn) |  | 23.7 µM (active) | 
O=C(NC(Cc1cc(=O)[nH]c2ccccc12)C(=O)O)c1ccc(Cl)cc1 (stereo not drawn) | -6.76% and -6.81% |  | 
CCN(CC)C(=S)SSC(=S)N(CC)CC |  | 59 nM (active) and 313 nM (active) and 841 nM (active) | 
CN(c1nccc(=O)[nH]1)C1CCN(c2nc3ccccc3n2Cc2ccc(F)cc2)CC1 | -109% and 0.851% and -12.1% |  | 
Cc1cc2c(s1)Nc1ccccc1N=C2N1CCN(C)CC1 | 0.773% |  | inactive
CC1=C(C(=O)O)N2C(=O)[C@@H](NC(=O)[C@H](N)C3=CCC=CC3)[C@H]2SC1 | -32.9% |  | inactive
Cc1cc(=O)oc2cc(O)ccc12 | 4.56% |  | inactive
CN(C)c1ccc(O)c2c1C[C@H]1C[C@H]3[C@H](N(C)C)C(=O)C(C(N)=O)=C(O)[C@@]3(O)C(=O)C1=C2O | -11.2% |  | 
Cc1ncc([N+](=O)[O-])n1CC(C)O (stereo not drawn) | 3.63% |  | inactive
CNC[C@H](O)c1ccc(O)c(O)c1 | -3.32% |  | inactive
COC(=O)N[C@H](C(=O)N[C@@H](Cc1ccccc1)[C@@H](O)CN(Cc1ccc(-c2ccccn2)cc1)NC(=O)[C@@H](NC(=O)OC)C(C)(C)C)C(C)(C)C | -5.2% |  | inactive
